Inhibition data for 95 compounds are collected here from PubChem BioAssay AID449762 (Southern Research Specialized Biocontainment Screening …, 2010).

Each structure is given as a SMILES string. Screen size: about 330,000 compounds; about 1,900 (0.58%) were called active. Inconclusive results (about 4%) are left out. Rule as the data show it: inconclusive = inhibition above about 70% without an active follow-up result; inactive = below that. The list is a sample of the results. Entries with a potency or affinity are not part of this list.

A word on the inhibition: it is the change of the read-out against control, counted positive when it falls.

The test is described as follows: M. tuberculosis growth inhibition, HTS (AID 449762).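 Also: bacterial growth assessed after seven days of incubation.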 To be noted: M. tuberculosis H37Rv growth inhibition, 7H9 media; at 25 µM; hits give high values.
As for `COc1cccc(CCc2nnc(CCC(=O)N3CCN(Cc4ccccn4)CC3)o2)c1`, the inhibition was -0.82% (inactive).

Take `COc1ccccc1C(=O)c1c(C)c(CCC#N)n2ccccc12`: the inhibition was 2.58% (inactive).

For `O=C(COC(=O)C12CC3CC(CC(C3)C1)C2)N1CCN(S(=O)(=O)c2ccccc2)CC1`, the inhibition was 6.15% (inactive).

Consider `CN(C1CCCCC1)S(=O)(=O)c1ccc(SCC(=O)NC(C)(C)C)nc1`, for which the inhibition is -0.68% (inactive).

Regarding `CN1CCN(Cc2cc(Cl)c3cccnc3c2OC(=O)c2cccs2)CC1`, the inhibition is -8.53% (inactive).

As for `CN(C)C(=O)Oc1c(Cl)cc(Cl)c2cccnc12`, the inhibition was 0.5% (inactive).

`CN1C(=O)CC(N2CCN(CCN=CC3=C(O)CC(C)(C)CC3=O)CC2)C1=O` (stereo not given): the inhibition is 9.46% (inactive).

Consider `O=C(CS(=O)(=O)Cc1ccccc1)Nc1ccc(Br)cc1F`, for which the inhibition was -10.1% (inactive).

As to `COn1c2c(c3c4no[n+]([O-])c4ccc31)CCCC2`, the inhibition is 12.5% (inactive).

Consider `CCOC(=O)c1c(C)n(OC)c2ccc3c(no[n+]3[O-])c12`, for which the inhibition is -8.43% (inactive).

`Cc1ccc2[nH]c(=O)c(CN(CC3CCCO3)C(=O)c3ccncc3)cc2c1` (stereo not given): the inhibition was 4.74% (inactive).

For `CN1CCc2c(C#N)c(N3CCCCC3)nc(NCc3ccccc3)c2C1`, the inhibition is 8.6% (inactive).

Consider `CCCCCNc1nc(NCCCO)c(C#N)c2c1CN(C)CC2`, for which the inhibition is 1.69% (inactive).

For `CC(=O)NC(C)(CC(=O)c1ccccc1)c1ccccc1` (stereo not given), the inhibition is -8.86% (inactive).

Turning to `S=C(NCCCN1CCOCC1)N(Cc1ccccc1)Cc1ccccc1`, the inhibition was -1.92% (inactive).

Turning to `Cc1ccccc1Nc1nn2c(=O)c3ccccc3nc2s1`, the inhibition was 4.93% (inactive).

In the case of `C=CCSc1nn2c(=O)c3ccccc3nc2s1`, the inhibition is 66.1% (inactive).

For `Cc1nc(SCC(C)C)[nH]c(=O)c1Cc1ccccc1`, the inhibition is -4.67% (inactive).

As to `O=C(OCc1nnc(-c2ccccc2)o1)c1ccccc1`, the inhibition was 3.86% (inactive).

On to `O=C(OCc1nnc(-c2ccccc2)o1)c1ccc([N+](=O)[O-])s1`, for which the inhibition was 63.8% (inactive).

Turning to `COc1ccc(OC)c(NC2=NCCCS2)c1`, the inhibition is -1.69% (inactive).

For the compound `COc1ccc(C(CNC(=O)C(=O)NC2CCCCC2)N2CCN(C)CC2)cc1` (stereo not given), the inhibition is -12.6% (inactive).

Turning to `COc1ccc(OC)c(N2Cc3ccccc3C2)c1`, the inhibition is 3.42% (inactive).

For the compound `COc1ccccc1CC(=O)N1CCN(c2ccccc2F)CC1`, the inhibition is 3% (inactive).

With `COc1ccccc1NC(=O)Nc1nc(CC(=O)NCc2c(F)cccc2F)cs1`, the inhibition is 29.2% (inactive).

Consider `O=C(Nc1cccc(S(=O)(=O)N2CCOCC2)c1)c1cc(=O)[nH]c2ccccc12`, for which the inhibition was -2.49% (inactive).

Consider `CN(C)Cc1nc2ccccc2c(=O)n1CC#N`, for which the inhibition was -2.77% (inactive).

As for `N#CCn1c(Cc2ccccc2)nc2ccccc2c1=O`, the inhibition is -1.48% (inactive).

Take `CCOCCc1nnc(NC(=O)CS(=O)(=O)c2ccc(C)cc2)s1`: the inhibition was -7.28% (inactive).

As for `COc1ccccc1CN1CCC(n2nccc2NC(=O)CCCc2ccccc2)CC1`, the inhibition was 3.32% (inactive).

With `CCOC(=O)C1=C(CSc2nc3c(cc2C#N)CN(C)CC3)OC(N)=C(C#N)C1c1ccc(Cl)cc1` (stereo not given), the inhibition is -0.9% (inactive).

As to `COc1ccc(C(CC(=O)NCCCN2CCOCC2)NS(=O)(=O)c2ccc(C)cc2)cc1` (stereo not given), the inhibition was -3.32% (inactive).

With `Cc1ccc(NC(=O)C2CCN(c3cnccn3)CC2)cc1`, the inhibition is -0.63% (inactive).

For the compound `CCCc1ccc(NC(=O)C2CCCN(c3cnccn3)C2)cc1` (stereo not given), the inhibition was 3.51% (inactive).

On to `COc1ccc(NC(=O)C2CCCN2S(=O)(=O)c2ccc3c(c2)CCC(=O)N3)cc1` (stereo not given), for which the inhibition is -21% (inactive).

With `CCCn1c(CCc2ccccc2)nnc1SCC(=O)N1CCCC1`, the inhibition is -5.53% (inactive).

Turning to `C[C@]12CCC(=O)C=C1CC[C@@H]1C2[C@H](O)C[C@]2(C)C(=O)CCC12` (stereo not given in full), the inhibition was 2.16% (inactive).

Turning to `Cc1nnc(NC(=O)c2cc(-c3ccncc3)nc3c(C)cccc23)s1`, the inhibition was 9.24% (inactive).

On to `Cc1cc(NC(=O)c2cc(-c3cccnc3)nc3c(C)c(C)ccc23)no1`, for which the inhibition was 2.95% (inactive).

With `CCN(CC)S(=O)(=O)c1cccc(-c2n[nH]c(=S)n2CC(C)C)c1`, the inhibition was 4.49% (inactive).

Take `COC(=O)N(NC(=O)C(O)(CCC(C)C)CCC(C)C)c1ccccc1`: the inhibition is 2.67% (inactive).

Turning to `CCOC(OCC)P(=O)(C(C)C)C(C)C`, the inhibition is -4.61% (inactive).

`Cc1ccc(-c2nnc3c(C(F)(F)F)nc4ccccc4n23)cc1`: the inhibition is 0.23% (inactive).

`CC(C)c1cc(-c2cc(-c3ccccc3)on2)nc(NC2CCCC2)n1`: the inhibition is 5.62% (inactive).

As to `Cc1cc(-c2cc(-c3ccc(Cl)cc3)on2)nc(NC2CCCC2)n1`, the inhibition is 31.4% (inactive).

With `CCCCN(C)C(=O)CC(NS(=O)(=O)c1ccc(NC(C)=O)cc1)C(C)C` (stereo not given), the inhibition is 0.04% (inactive).

As to `Cc1ccc(-n2nnnc2CNC(=O)c2ccc(Br)o2)cc1C`, the inhibition is 11.2% (inactive).

In the case of `O=C(NCc1nnnn1-c1ccc(Cl)cc1)c1ccc(Br)o1`, the inhibition was -0.54% (inactive).

Regarding `O=C(O)C1C2C=CC(C2)C1C(=O)NCc1ccc(Cl)cc1Cl` (stereo not given), the inhibition is 7.08% (inactive).

For the compound `Oc1ccccc1-c1cc(C(F)(F)C(F)F)nc(-c2ccccc2)n1`, the inhibition was 12.1% (inactive).

Regarding `Oc1ccccc1-c1cc(C(F)(F)F)nc(-c2ccccc2)n1`, the inhibition is 6.24% (inactive).

As to `Cc1cc(C)nc(/N=C(\N)Nc2cc([N+](=O)[O-])ccc2C)n1`, the inhibition was 1.78% (inactive).

Regarding `COc1ccc(C)cc1N/C(N)=N/c1nc(C)cc(C)n1`, the inhibition is 5.92% (inactive).

With `CC(=O)N/C(=C\c1ccccc1)C(=O)OCC(=O)NC(C)C12CC3CC(CC(C3)C1)C2` (stereo not given), the inhibition was 10.4% (inactive).

For the compound `O=C(CCC(=O)OCc1ccc([N+](=O)[O-])cc1)Nc1ccccc1Cl`, the inhibition is -11.9% (inactive).

Take `CC(C)(C)c1ccc(C(=O)NNC(=O)c2ccc(Cl)cc2)cc1`: the inhibition is -6.43% (inactive).

For the compound `CC(C)(C)NC(=O)C(=O)NNC(=O)c1ccccc1`, the inhibition was -5.28% (inactive).

For `Cc1cc(C)c(S(=O)(=O)c2cc(F)ccc2C)c(Cl)n1`, the inhibition was 6.18% (inactive).

As to `Cc1cc(/C([O-])=C(/C(=S)Nc2ccc(F)cc2)[n+]2ccccc2)c(C)n1-c1ccc(F)cc1`, the inhibition is -9.36% (inactive).

`Cc1cc(/C([O-])=C(/C(=S)Nc2ccccc2)[n+]2ccccc2)c(C)n1-c1ccccc1`: the inhibition was 38.1% (inactive).

With `CC(CC(=O)N1CCN(S(=O)(=O)c2ccc(Cl)cc2)CC1)n1cncn1` (stereo not given), the inhibition was 7.22% (inactive).

Regarding `Cc1cc2nncn2c(Cc2ccccc2)n1`, the inhibition is -5.06% (inactive).

As to `CCCNC(=O)c1onc(CSc2ccccc2)c1C(=O)NCCC`, the inhibition is 3.78% (inactive).

As for `CCc1cc2c(=O)n(CC(C)C)cnc2s1`, the inhibition is 13.2% (inactive).

As to `CCc1cc2c(=O)n(CC(=O)NC3CCCCC3)cnc2s1`, the inhibition was -19.5% (inactive).

For `Cc1sc2ncn(CC(=O)N(CC(=O)NC3CCCC3)Cc3cccs3)c(=O)c2c1C`, the inhibition is -6.3% (inactive).

In the case of `O=C(CCc1nc(-c2ccccc2F)no1)NCCc1ccccc1Cl`, the inhibition is -5.37% (inactive).

`CC(=O)Oc1ccc(C(=O)Nc2cccc(C(=O)c3ccc(C)c(C)c3)c2)cc1`: the inhibition is 6.87% (inactive).

In the case of `O=C(N/N=C/c1ccc(O)cc1)c1cc[n+](Cc2ccccc2)cc1`, the inhibition was -5.45% (inactive).

As to `O=C(C[n+]1cccc(C(=O)N/N=C/c2ccc(Br)cc2)c1)c1ccccc1`, the inhibition was -3.73% (inactive).

As for `Cn1c(=O)n(C)c2cc([N+](=O)[O-])c(N3CCN(S(=O)(=O)c4ccc(C(C)(C)C)cc4)CC3)cc21`, the inhibition is -9.94% (inactive).

Consider `CCN1CCN(c2oc(COc3ccc(Cl)cc3)nc2C#N)CC1`, for which the inhibition is 8.42% (inactive).

For the compound `Cc1ccc(OCc2nc(C#N)c(N3CCN(Cc4ccccc4)CC3)o2)cc1`, the inhibition was -9.38% (inactive).

For the compound `CCCc1nc2oc3c(NCc4ccccn4)ncnc3c2c2c1COC(C)(C)C2`, the inhibition is -3.19% (inactive).

In the case of `CCOc1ccc(N2CC(C(=O)N3CCCCCC3)CC2=O)cc1` (stereo not given), the inhibition is -1.61% (inactive).

Regarding `COc1ccc(NC(=O)CSc2nnc3ccc(-c4ccccn4)nn23)c(OC)c1`, the inhibition was -1.07% (inactive).

As for `CC(C)(CO)NCc1ccccc1OCC(=O)Nc1ccccc1`, the inhibition was -10.3% (inactive).

With `CNCc1ccccc1OCC(=O)Nc1ccccc1`, the inhibition was -16.8% (inactive).

`CCc1cc2c(SCC(=O)c3cccs3)ncnc2s1`: the inhibition was -6.51% (inactive).

As to `CCNCC(=O)N1c2ccccc2CCc2ccc(NC(=O)OCC)cc21`, the inhibition was 8.22% (inactive).

For `CCNCC(=O)N1c2ccccc2CCc2ccc(NC(C)=O)cc21`, the inhibition is -1.99% (inactive).

Consider `Cc1ccc(Oc2ccc(Oc3ccc(C)cc3)nn2)cc1`, for which the inhibition is 1.77% (inactive).

Turning to `O=C(CN1CCN(S(=O)(=O)c2ccccc2)CC1)N1CCCCC1`, the inhibition was -3.13% (inactive).

Take `CN(C)CCCn1c(NCc2ccc3c(c2)OCO3)nc2ccccc21`: the inhibition is -3.55% (inactive).

As to `CCCn1c(NCc2ccc3c(c2)OCO3)nc2ccccc21`, the inhibition was 13.3% (inactive).

With `CNC(=O)c1c(NC(=O)c2ccco2)sc2c1CCC2`, the inhibition was 8.18% (inactive).

In the case of `O=C(CCNS(=O)(=O)c1ccccc1)NNC(=O)COc1ccccc1F`, the inhibition was 0.68% (inactive).

Turning to `CCCOC(=O)c1cccc(NC(=O)COc2ccc([N+](=O)[O-])cc2)c1`, the inhibition was 66.4% (inactive).

With `NC(=O)COc1ccc(Cc2ncc(C(F)(F)F)cc2Cl)cc1`, the inhibition is 5.51% (inactive).

As for `CC(=O)C(C)Oc1ccc(Cc2ncc(C(F)(F)F)cc2Cl)cc1` (stereo not given), the inhibition was 10.2% (inactive).

Regarding `C=CCn1c(SCC(=O)c2c(N)n(C)c(=O)n(C)c2=O)nnc1-c1ccoc1C`, the inhibition is 2.92% (inactive).

As for `CC(Sc1nnc(-c2cccnc2)n1N)C(=O)N1CCOCC1` (stereo not given), the inhibition was -0.03% (inactive).

Regarding `COc1cc(C(=O)NCCC(=O)NCCN2CCCCCC2)cc(OC)c1OC`, the inhibition is -5.5% (inactive).

For the compound `CCCNS(=O)(=O)c1ccc(OCC(=O)NCCC2=CCCCC2)cc1`, the inhibition was -5.92% (inactive).

As to `COC(=O)COc1ccc(S(=O)(=O)NCCC2=CCCCC2)cc1`, the inhibition is 59.1% (inactive).
